Results filed as inconclusive are left out. Active and inactive are the calls of the source. Calls follow the shape of the dose curve; as a rule, active = well fitted inhibition curve with a large enough effect; inconclusive = small, poorly fitted or top-dose-only effect; inactive = flat fitted curve, though single readings scatter.
tested on: Zika virus NS2B-NS3 protease; assay: Primary screen GU AMC qHTS for Zika virus inhibitors (AID 1347154); conditions: Zika NS2B-NS3 unlinked protease, AMC fluorogenic substrate; series mostly up to 54.1 µM; activity change, negative = inhibition: at the top concentration;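 also: 0% = no-inhibitor control and -100% = no-enzyme control; nearly all actives have a fitted effect of over 70% in size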
Procedure, shortened: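 Unlinked Zika NS2B hydrophilic domain/NS3 protease domain noncovalent complex (25 nM final) in 10 mM Tris-HCl pH 8.0, 0.01% Tween 20, with AMC peptide substrate. Fluorescence (ex 340, em 450 nm) change over 15 min, room temperature; percent inhibition fitted to 4-parameter Hill equation.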

SMILES | activity change, negative = inhibition | Potency
Nc1nc(Cl)nc2c1ncn2[C@@H]1O[C@H](CO)[C@@H](O)[C@H]1O | 10.7% (inactive) | –
CCOc1ccc2nc(S(N)(=O)=O)sc2c1 | -18.6% (inactive) | –
CCCCC1C(=O)N(c2ccccc2)N(c2ccc(O)cc2)C1=O (configuration not stated) | -12.2% (inactive) | –
CNC(=O)[C@H]1O[C@@H](n2cnc3c(NCc4ccc(N)cc4)ncnc32)[C@H](O)[C@@H]1O | 4.81% (inactive) | –
CN1CCC[C@H]1c1cccnc1 | 5.79% (inactive) | –
O=C(O)[C@@H]1C[C@@H](C(=O)O)N1 | – | inactive
N=C(N)N | 0.732% (inactive) | –
c1ccc2sc(SN3CCOCC3)nc2c1 | -8.6% (inactive) | –
CCCOC(=O)c1ccc(O)cc1 | 6.4% [at 104 µM] (inactive) | –
CO[C@@]1(NC(=O)Cc2cccs2)C(=O)N2C(C(=O)O)=C(COC(N)=O)CS[C@@H]21 | -5.42% (inactive) | –
NC(=S)NCCC[C@H](N)C(=O)O | 9.32% [at 104 µM] (inactive) | –
CCCCCCOc1ccccc1C(N)=O | -3.05% (inactive) | –
Cc1c(Nc2ncccc2C(=O)O)cccc1C(F)(F)F | -2.54% (inactive) | –
Nc1ccc(C(=O)O)c(O)c1 | -3.63% (inactive) | –
NCCO | 1.7% [at 104 µM] (inactive) | –
O=C1CN(/N=C/c2ccc(-c3ccc([N+](=O)[O-])cc3)o2)C(=O)N1 | 16.9% [at 104 µM] (inactive) | –
CCCC(=O)OC[C@@H](OC(=O)CCC)[C@@H](OC(=O)CCC)[C@H](Cn1c2nc(=O)[nH]c(=O)c-2nc2cc(C)c(C)cc21)OC(=O)CCC | -12.6% (inactive) | –
Cc1c(N)c(=O)n(-c2ccccc2)n1C | 7.27% (inactive) | –
Cc1[nH]cnc1CN1CCc2c(c3ccccc3n2C)C1=O | -6.73% (inactive) | –
Cc1ccc(O)c(-n2nc3ccccc3n2)c1 | 4.96% (inactive) | –
Cc1cc(O)c2ccccc2c1O | -3.72% (inactive) | –
COc1ccc(-c2cc(=S)ss2)cc1 | -9.05% (inactive) | –

Reference: PubChem BioAssay (NCATS)
